The target of assay [1] is Estrogen receptor (Homo sapiens) (UniProt P03372). Nature of the assay: qHTS assay to identify small molecule agonists of the estrogen receptor alpha (ER-alpha) signaling pathway in the presence of an antagonist (AID 1259383). Further: nearly all actives have a fitted effect of over 15% in size. Further: potency means the concentration at half of the fitted maximal effect. On activation: top concentration of the series differs between compounds. The gist of the method: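 Quantitative HTS confirmation: compounds titrated at 15 concentrations onto estrogen-deprived VM7Luc4E2 cells carrying a four-ERE luciferase construct, with ICI-182,780 present at 10.0nM final. Signal is luminescence after 22hr exposure.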
Estrogen receptor (Homo sapiens), sequence (P03372 whole entry, looked up): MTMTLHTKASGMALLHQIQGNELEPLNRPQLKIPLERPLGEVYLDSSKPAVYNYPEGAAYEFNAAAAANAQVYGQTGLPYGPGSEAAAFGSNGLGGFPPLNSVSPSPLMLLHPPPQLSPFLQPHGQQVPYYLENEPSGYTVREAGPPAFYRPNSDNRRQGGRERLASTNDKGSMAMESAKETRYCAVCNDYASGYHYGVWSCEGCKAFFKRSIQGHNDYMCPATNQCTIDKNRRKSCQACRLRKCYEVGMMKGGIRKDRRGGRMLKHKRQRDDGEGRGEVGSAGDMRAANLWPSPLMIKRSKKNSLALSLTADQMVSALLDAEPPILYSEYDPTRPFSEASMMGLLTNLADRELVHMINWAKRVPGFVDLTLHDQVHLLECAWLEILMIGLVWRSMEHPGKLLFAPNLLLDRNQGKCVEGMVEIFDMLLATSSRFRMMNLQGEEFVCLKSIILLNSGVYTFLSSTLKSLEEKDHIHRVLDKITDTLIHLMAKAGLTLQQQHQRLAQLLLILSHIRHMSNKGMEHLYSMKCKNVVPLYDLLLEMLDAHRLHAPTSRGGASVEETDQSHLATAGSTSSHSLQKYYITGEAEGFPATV
For orientation: Quantitative high-throughput screening tests each substance at several concentrations.

Assay [2] in a line: qHTS assay to identify small molecule agonists or antagonists of the thyroid stimulating hormone receptor (TSHR) signaling pathway - wild type cell line counter screen (AID 1259384). Put shortly: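 Wild-type HEK293 cells were plated 18 h at 37 C/5% CO2, pin-dosed with compound plus Ro20-1724 medium, held 30 min at room temperature, then given cAMP-d2 and anti-cAMP-cryptate; fluorescence was read after 1 h. Fifteen concentrations, triplicate.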

The target of assay [3] is Thyrotropin receptor (Homo sapiens) (UniProt P16473). Kind of assay: qHTS assay to identify small molecule antagonists of the thyroid stimulating hormone receptor (TSHR) signaling pathway (AID 1259385). Further: nearly all actives have a fitted effect of over 20% in size. Put shortly:
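TSHR-HEK293 cells were plated and held 18 h at 37C/5% CO2, then given compound plus Ro20-1724 and stimulated with TSH at 1.5 ng/mL final. After 30 min at room temperature, cAMP was detected with cAMP-d2/anti-cAMP-cryptate (1 h) by fluorescence.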

In assay [4] the target is Progesterone receptor (Homo sapiens) (UniProt P06401). Nature of the assay: qHTS assay to identify small molecule agonists of the progesterone receptor (PR) signaling pathway (AID 1346784). Further: nearly all actives have a fitted effect of over 30% in size. Put shortly:
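Using charcoal-stripped serum (2%) to limit endogenous steroids, PR-UAS-bla HEK 293T cells received compounds for 16 hr at 37C after 6 hr plating; beta-lactamase FRET fluorescence was recorded following 2 hr substrate loading at room temperature.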

The target is the same in assay [5]. Nature of the assay: qHTS assay to identify small molecule antagonists of the progesterone receptor (PR) signaling pathway (AID 1346795; active means well fitted inhibition curve with a large enough effect in the signal ratio in the repeat runs, not every such curve was filed as active; the % refers to the signal ratio; further: potency means the concentration at half of the fitted maximal effect). Put shortly:
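Inhibition of R5020-induced (1 nM final) beta-lactamase reporter signal in PR-UAS-bla HEK293T cells was scored by FRET fluorescence after overnight (16 hr) compound treatment.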

Assay [6] can be described thus: qHTS assay to identify small molecule antagonists of the progesterone receptor (PR) signaling pathway - cell viability counter screen (AID 1346798; active means well fitted curve in the direction sought with a large enough effect in the repeat runs; an effect the other way counts as inactive or inconclusive; further: series mostly up to about 92 µM; nearly all actives have a fitted effect of over 50% in size). Put shortly: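 ATP content as viability readout: CellTiter-Glo luminescence, 30 min room temperature, in PR-UAS-bla HEK293T cells after 16 hr compound/R5020 treatment at 37C and 5% CO2.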
Assay [7] in a line: qHTS assay to identify small molecule agonists of the progesterone receptor (PR) signaling pathway - cell viability counter screen (AID 1346799). Further: nearly all actives have a fitted effect of over 45% in size. The gist of the method: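 Cytotoxicity in PR-bla HEK293T cells: 16 h compound, 37C; CellTiter-Glo added post-FRET read; luminescence after 30 min RT.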
Assay [8] is described as follows: qHTS assay to identify small molecule antagonists of the TGF-beta/Smad signaling pathway - cell viability counter screen (AID 1346824; active means well fitted curve in the direction sought with a large enough effect in the repeat runs; an effect the other way counts as inactive or inconclusive; further: nearly all actives have a fitted effect of over 50% in size). Put shortly: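 SBE-bla HEK 293T cells were plated overnight at 37 C, then given compounds in DMSO plus TGF-beta1 (added as 0.25 ng/mL solution) for 5 hr. After the bla read, CellTiter-Glo was added to the same wells and luminescence read after 30 min at room temperature.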

Assay [9] can be described thus: qHTS assay to identify small molecule agonists of the TGF-beta/Smad signaling pathway - cell viability counter screen (AID 1346829; active means well fitted curve in the direction sought with a large enough effect in the repeat runs; an effect the other way counts as inactive or inconclusive; further: top concentration of the series differs between compounds; nearly all actives have a fitted effect of over 45% in size). Put shortly: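 Same-well cytotoxicity: CellTiter-Glo added after the 2 hr room-temperature beta-lactamase substrate step, luminescence measured 30 min later; cells had 5 hr of compound at 37 C.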
Assay [10] in a line: qHTS assay to identify small molecule agonists of the estrogen receptor alpha (ER-alpha) signaling pathway in the presence of an antagonist - cell viability counter screen (AID 1259386; active means well fitted curve in the direction sought with a large enough effect in the repeat runs; an effect the other way counts as inactive or inconclusive;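 further: series mostly up to about 92 µM; cells exposed to compounds for 22 h at 37 °C before the viability read; nearly all actives have a fitted effect of over 30% in size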). Put shortly:
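The test measures whether compounds kill ER-alpha reporter cells (VM7Luc4E2) under antagonist co-treatment (ICI-182,780, 10.0nM). Fluorescence from CellTiter-Fluor is read after a 22hr exposure.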

Values without a mark were called inactive. Records with an inconclusive call do not appear. Activity calls are given as the source filed them. Unless noted, the call rests on the fitted dose curve.
On the % scale 0 is the no-effect control and ±100 the full control effect.

Thyrotropin receptor (Homo sapiens), sequence (P16473 whole entry, looked up): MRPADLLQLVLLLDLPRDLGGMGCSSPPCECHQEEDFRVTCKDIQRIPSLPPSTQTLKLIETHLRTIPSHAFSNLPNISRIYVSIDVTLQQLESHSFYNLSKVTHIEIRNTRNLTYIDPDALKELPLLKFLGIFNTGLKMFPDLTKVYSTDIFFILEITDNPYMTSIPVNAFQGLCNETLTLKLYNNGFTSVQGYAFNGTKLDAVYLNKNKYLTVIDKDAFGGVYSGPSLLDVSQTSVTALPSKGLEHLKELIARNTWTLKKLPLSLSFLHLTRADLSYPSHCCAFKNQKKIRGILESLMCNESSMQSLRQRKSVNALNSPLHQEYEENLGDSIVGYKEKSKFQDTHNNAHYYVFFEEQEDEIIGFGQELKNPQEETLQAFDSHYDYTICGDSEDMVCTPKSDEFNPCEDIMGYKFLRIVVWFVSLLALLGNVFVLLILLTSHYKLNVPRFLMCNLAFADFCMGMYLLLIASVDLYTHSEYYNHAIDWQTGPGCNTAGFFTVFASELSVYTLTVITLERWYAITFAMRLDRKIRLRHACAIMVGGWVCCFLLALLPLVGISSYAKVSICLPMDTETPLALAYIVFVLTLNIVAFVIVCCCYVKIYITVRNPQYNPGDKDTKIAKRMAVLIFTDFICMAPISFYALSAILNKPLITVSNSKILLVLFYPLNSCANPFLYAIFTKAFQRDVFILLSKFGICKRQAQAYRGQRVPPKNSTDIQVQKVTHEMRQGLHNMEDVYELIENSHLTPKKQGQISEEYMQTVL
Progesterone receptor (Homo sapiens), sequence (P06401 whole entry, looked up): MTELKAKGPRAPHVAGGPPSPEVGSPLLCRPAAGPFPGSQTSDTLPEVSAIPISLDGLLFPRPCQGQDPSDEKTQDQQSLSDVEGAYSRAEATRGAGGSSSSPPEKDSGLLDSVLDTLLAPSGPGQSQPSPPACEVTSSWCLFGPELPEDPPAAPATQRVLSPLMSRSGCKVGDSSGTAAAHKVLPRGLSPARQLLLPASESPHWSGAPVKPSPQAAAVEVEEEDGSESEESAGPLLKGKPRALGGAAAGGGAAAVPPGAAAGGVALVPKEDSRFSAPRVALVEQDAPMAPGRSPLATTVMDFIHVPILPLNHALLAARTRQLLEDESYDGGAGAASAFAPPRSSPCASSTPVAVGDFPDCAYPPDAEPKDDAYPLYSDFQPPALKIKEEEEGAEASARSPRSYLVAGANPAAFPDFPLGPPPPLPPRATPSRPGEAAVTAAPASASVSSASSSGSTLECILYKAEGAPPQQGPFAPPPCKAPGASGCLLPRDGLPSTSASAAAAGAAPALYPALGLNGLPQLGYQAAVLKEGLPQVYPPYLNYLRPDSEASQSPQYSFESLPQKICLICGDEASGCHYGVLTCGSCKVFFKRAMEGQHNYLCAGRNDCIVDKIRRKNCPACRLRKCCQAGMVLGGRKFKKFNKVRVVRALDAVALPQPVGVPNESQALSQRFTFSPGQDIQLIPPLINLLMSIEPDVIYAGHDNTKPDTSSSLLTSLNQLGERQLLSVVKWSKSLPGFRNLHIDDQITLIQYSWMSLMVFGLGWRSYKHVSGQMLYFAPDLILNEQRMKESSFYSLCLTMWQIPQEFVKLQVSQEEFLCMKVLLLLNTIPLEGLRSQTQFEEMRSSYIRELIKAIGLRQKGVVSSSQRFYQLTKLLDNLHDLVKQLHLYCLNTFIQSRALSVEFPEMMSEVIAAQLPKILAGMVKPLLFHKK

On to `Clc1cc(Cl)c(Cl)c(Cl)c1Cl`, for which the Potency entry in [1], in assay [4], in [5] and in assay [7] was “inactive” each time. The molecule was called inactive in assay [2], in assay [3], in [6], in [8] and in [9].
For `Clc1ccc2c(c1)Nc1ccccc1S2`, the Potency result in [1] and in assay [7] was “inactive” each time. Also, the call in [2], in assay [3], in assay [10], in [6], in assay [8] and in [9] was inactive. Moreover, the Potency in assay [5] is 7.5 µM (active).
As to `CC(=O)/C=C/C=C1/C2CCC(C2)C1(C)C` (stereo not drawn), the Potency entry in assay [1], in assay [4], in [5] and in [7] was “inactive” throughout. For the same molecule, the molecule was called inactive in assay [2], in [3], in [6], in assay [8] and in assay [9].
For `CC(O)CCCCn1c(=O)c2c(ncn2C)n(C)c1=O` (stereo not drawn), the Potency entry in assay [1], in assay [4] and in [7] was “inactive” throughout. In addition, the call in assay [2], in assay [3], in assay [10], in assay [6] and in assay [9] was inactive.
With `Cc1ccccc1C#N`, the Potency entry in assay [1], in [4], in assay [5] and in assay [7] was “inactive” each time. Also, the molecule was called inactive in assay [2], in assay [3], in assay [6] and in assay [9].
For the molecule `CCO[Si](CC(C)C)(OCC)OCC`, the Potency result in assay [1], in assay [4] and in assay [5] was “inactive” each time. Besides, the molecule was classed as inactive in assay [2], in assay [3], in [10], in assay [8] and in assay [9].
With `CC(=O)O[C@@H]1CC2C3CCc4cc(OC(=O)c5ccccc5)ccc4C3CCC2(C)[C@H]1OC(C)=O` (stereo partly drawn), in assay [1], the Potency is 0.0473 µM (active). The molecule was called inactive in [2], in assay [3], in assay [10], in [8] and in [9]. In addition, the Potency entry in assay [4] and in assay [7] was “inactive” throughout.
In the case of `C/C=C/C(=O)CCCC`, the Potency entry in assay [1], in [4], in assay [5] and in assay [7] was “inactive” throughout. The molecule was called inactive in [2], in assay [3], in assay [6], in assay [8] and in assay [9].
Turning to `CN(C)CCC[C@@]1(c2ccc(F)cc2)OCc2cc(C#N)ccc21`, the Potency result in assay [1], in [4] and in assay [5] was “inactive” each time. The outcome in assay [2], in assay [3], in assay [10], in assay [8] and in [9] was inactive.
Regarding `CCC(C)c1nccnc1OC` (stereo not drawn), the Potency result in [1] and in assay [7] was “inactive” throughout. The molecule was classed as inactive in assay [2], in [3], in assay [10], in assay [8] and in [9].
For `COc1cnc(NS(=O)(=O)c2ccc(N)cc2)nc1`, the Potency entry in [1], in assay [4], in [5] and in assay [7] was “inactive” each time. The outcome in [2], in [3], in assay [10], in assay [8] and in assay [9] was inactive.
As for `CC(=O)c1ccc2ccc3ccccc3c2c1`, the Potency result in assay [1] and in [4] was “inactive” each time. Also, the outcome in [2], in assay [3], in assay [10] and in assay [9] was inactive. Further, the Potency in [5] was 9.63 µM (active).
As to `CC(=O)OC/C=C(/C)CCC=C(C)C`, the Potency result in assay [1], in assay [4], in assay [5] and in assay [7] was “inactive” in each case. The outcome in assay [2], in assay [3], in [8] and in assay [9] was inactive.
Regarding `CSC(=O)c1cccc2nnsc12`, the Potency entry in [1] and in assay [4] was “inactive” each time. Besides, the outcome in assay [2], in [3], in assay [10], in assay [6] and in [9] was inactive.
Regarding `O=S(=O)(O)CC(O)CCl` (stereo not drawn), the Potency entry in assay [1], in assay [4], in assay [5] and in assay [7] was “inactive” each time. Besides, the outcome in [10], in assay [6], in [8] and in [9] was inactive.
For `CCCCCCCCCCCCCCCCN(C)C`, the activation in [1] is 0.651% [at 8.39 µM]. The cAMP activity change in [2] was -1.46% [at 8.39 µM]. The activity change, negative = inhibition in assay [3] is 1.02% [at 8.39 µM]. Further, the values for the activity change, negative = cytotoxicity in [7] and in assay [9] were -6.19% [at 8.39 µM] and 16.2% [at 6.97 µM], respectively. The viability change, negative = cytotoxic in [8] was 3.18% [at 6.97 µM].
Regarding `Nc1nc(Cl)cc(Cl)n1`, the Potency result in assay [1], in [4] and in [5] was “inactive” in each case. For the same molecule, the outcome in assay [10], in assay [6] and in [8] was inactive.
Take `N=C(N)S(=O)O`: the Potency entry in assay [1] and in assay [7] was “inactive” each time. Also, the molecule was classed as inactive in assay [2], in assay [3], in assay [6] and in [8].
As to `Cc1ccc2cccnc2c1`, the Potency entry in assay [1], in assay [4], in [5] and in [7] was “inactive” each time. Besides, the result in assay [10], in assay [6] and in assay [9] was inactive.
As for `COCc1nnc(-c2ccc[n+]([O-])c2)n1-c1c(Cl)c(Cl)cc2[nH]c(=O)c(=O)[nH]c12`, the Potency result in [1], in assay [4] and in assay [7] was “inactive” in each case. Besides, the molecule was classed as inactive in assay [2], in assay [3] and in assay [9].

For the origin of these results see PubChem BioAssay (Tox21).
